Activity calls are given as the source filed them.

Experiment [1] is described as follows: small molecules captured by biotinylated probe aFSTL3 – biochemical, small-molecule microarray, fluorescence 635/667, stem cell growth factor project, primary screen (AID 1064).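 Further: measures binding of the biotinylated anti-FSTL3 antibody to printed compounds.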 The settings on record: higher = more signal.
The nature of experiment [2]: binders from COS7 lysate, DM2A8 probe, primary screen, torsin A project, cell lysate, small-molecule microarray, fluorescence 635/667 (AID 1065). The note with it: higher = more signal, COS7 lysate expressing mutant human TOR1A.
Experiment [3] can be described thus: small molecules captured by biotinylated probe aFGF2 – biochemical, small-molecule microarray, fluorescence 635/667, stem cell growth factor project, primary screen (AID 1067).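 Further: measures binding of biotinylated aFGF2 protein to printed compounds on slides; z-score merges feature fluorescence and signal-to-noise across triplicate slides.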 The note with it: higher = more signal.
Experiment [4] can be described thus: small molecules captured by biotinylated probe aFGF10 – biochemical, small-molecule microarray, fluorescence 635/667, stem cell growth factor project, primary screen (AID 1071).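 Further: score merges 667 nm spot intensity and signal to noise from triplicate slides.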 The note with it: higher = more signal.
Experiment [5] deals with Neurogenic locus notch homolog protein 2 (Homo sapiens) (UniProt Q04721). Nature of the experiment: small molecules binding Notch2 protein – biochemical, small-molecule microarray, 635 nm fluorescence, stem cell growth factors, primary screen (AID 1073). The note with it: higher = more signal.
Sequence of Neurogenic locus notch homolog protein 2 (Homo sapiens) (Q04721 whole entry, looked up, canonical isoform): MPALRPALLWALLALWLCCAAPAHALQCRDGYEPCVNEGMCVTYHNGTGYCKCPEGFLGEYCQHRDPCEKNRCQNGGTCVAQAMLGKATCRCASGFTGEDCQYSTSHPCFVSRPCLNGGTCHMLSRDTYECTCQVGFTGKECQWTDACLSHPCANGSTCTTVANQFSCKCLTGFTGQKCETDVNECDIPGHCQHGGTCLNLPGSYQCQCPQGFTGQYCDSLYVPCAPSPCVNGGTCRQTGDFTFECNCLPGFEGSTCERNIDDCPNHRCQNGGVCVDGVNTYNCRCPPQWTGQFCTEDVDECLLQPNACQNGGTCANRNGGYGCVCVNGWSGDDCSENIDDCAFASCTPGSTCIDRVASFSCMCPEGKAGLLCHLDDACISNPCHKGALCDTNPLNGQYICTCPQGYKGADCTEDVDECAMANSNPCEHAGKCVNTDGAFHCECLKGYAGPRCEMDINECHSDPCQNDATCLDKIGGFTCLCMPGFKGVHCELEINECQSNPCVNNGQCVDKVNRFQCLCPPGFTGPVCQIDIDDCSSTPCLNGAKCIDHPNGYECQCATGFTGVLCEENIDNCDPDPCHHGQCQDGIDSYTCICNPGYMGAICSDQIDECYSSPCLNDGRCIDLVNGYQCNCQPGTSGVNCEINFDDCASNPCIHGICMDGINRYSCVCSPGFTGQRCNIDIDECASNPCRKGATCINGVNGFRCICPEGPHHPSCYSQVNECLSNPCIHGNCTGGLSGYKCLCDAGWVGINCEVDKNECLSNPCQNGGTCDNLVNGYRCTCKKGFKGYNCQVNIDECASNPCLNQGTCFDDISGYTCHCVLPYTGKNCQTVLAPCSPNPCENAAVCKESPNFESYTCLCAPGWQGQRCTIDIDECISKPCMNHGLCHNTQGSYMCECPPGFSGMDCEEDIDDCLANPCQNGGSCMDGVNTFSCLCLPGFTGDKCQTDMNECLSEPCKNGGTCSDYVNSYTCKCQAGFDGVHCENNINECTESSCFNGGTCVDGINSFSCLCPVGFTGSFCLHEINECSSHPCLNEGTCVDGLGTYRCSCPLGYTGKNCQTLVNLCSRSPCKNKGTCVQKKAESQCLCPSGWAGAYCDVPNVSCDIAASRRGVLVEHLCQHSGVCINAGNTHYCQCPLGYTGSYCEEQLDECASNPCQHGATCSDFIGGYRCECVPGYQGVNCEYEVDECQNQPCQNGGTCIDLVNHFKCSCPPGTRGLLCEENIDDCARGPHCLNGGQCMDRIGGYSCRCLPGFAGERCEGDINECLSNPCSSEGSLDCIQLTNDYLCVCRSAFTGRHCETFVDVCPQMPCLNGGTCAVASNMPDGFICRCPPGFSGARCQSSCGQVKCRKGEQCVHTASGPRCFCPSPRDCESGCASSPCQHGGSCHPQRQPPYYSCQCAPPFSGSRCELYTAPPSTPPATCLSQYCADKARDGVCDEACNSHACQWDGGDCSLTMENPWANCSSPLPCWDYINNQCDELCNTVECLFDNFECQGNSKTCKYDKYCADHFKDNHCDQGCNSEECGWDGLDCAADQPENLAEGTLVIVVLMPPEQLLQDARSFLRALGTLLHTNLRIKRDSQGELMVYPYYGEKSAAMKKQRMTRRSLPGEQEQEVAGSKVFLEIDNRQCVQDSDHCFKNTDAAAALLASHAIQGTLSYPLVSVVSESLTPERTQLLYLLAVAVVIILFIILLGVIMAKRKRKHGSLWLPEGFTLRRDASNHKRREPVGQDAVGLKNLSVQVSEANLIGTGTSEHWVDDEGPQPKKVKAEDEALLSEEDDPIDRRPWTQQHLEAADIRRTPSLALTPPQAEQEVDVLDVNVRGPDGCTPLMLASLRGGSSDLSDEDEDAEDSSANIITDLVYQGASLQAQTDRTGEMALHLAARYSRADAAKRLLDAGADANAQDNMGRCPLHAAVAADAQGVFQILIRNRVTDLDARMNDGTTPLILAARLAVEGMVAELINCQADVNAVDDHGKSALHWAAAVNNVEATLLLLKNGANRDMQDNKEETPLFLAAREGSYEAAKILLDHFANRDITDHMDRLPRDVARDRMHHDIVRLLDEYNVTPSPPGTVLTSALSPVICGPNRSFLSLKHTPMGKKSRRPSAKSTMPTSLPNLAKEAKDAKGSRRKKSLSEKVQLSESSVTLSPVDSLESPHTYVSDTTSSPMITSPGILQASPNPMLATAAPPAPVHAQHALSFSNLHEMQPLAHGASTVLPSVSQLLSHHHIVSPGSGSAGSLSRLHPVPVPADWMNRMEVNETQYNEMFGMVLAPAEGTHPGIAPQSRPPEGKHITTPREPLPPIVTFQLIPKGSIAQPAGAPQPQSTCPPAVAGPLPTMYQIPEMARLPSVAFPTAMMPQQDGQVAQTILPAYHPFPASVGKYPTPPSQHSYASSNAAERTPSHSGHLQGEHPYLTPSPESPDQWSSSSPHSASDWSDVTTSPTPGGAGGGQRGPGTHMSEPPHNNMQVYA
Experiment [6] concerns the target Pro-neuregulin-1, membrane-bound isoform (Homo sapiens) (UniProt Q02297). Nature of the experiment: small molecules binding neuregulin-1 protein – biochemical, small-molecule microarray, fluorescence 635/667, psychiatric disease protein project, primary screen (AID 1075).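 Further: score combines 667 nm spot fluorescence with signal to noise.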 The note with it: NRG1 binding, 635 nm fluorescence, higher = more signal.
In experiment [7] the test system is Neuregulin-1 EGF-like domain. Nature of the experiment: small molecules binding NRG1 EGF domain – biochemical, small-molecule microarray, 635 nm fluorescence, primary screen (AID 1081).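 Further: binding of the protein to compounds printed on small-molecule microarray slides.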 The settings on record: higher = more signal.
Experiment [8] in a line: FRG1 expression reporter modulators in myotubes – cell-based, C2C12 myotubes, firefly/Renilla luciferase, luminescence, FRG1 inhibition for FSHD, primary screen (AID 1084). The note with it: FRG1 promoter luciferase, higher = more signal, called active from +8 up or from −8 down.
Experiment [9] in a line: small molecules captured by biotinylated probe aFST – biochemical, small-molecule microarray, fluorescence 635/667, stem cell growth factor project, primary screen (AID 1086).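 Further: score merges 667 nm fluorescence with signal-to-noise of each printed compound spot.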 The settings on record: higher = more signal.
Experiment [10] can be described thus: binders of probe aHhip on microarray, primary screen, stem cell growth factor project, biochemical, small-molecule microarray, fluorescence 635/667 (AID 1087).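 Further: score merges spot fluorescence at 667nm with spot signal to noise ratio.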 The note with it: higher = more signal.
For experiment [11], the system named is PRMT1 (protein arginine N-methyltransferase 1). Nature of the experiment: small molecules binding arginine methyltransferase PRMT1 – biochemical, small-molecule microarray, 635 nm fluorescence, primary screen (AID 1088).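 Further: binding of Prmt1 protein to compounds spotted on small-molecule microarray slides.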 The note with it: higher = more signal.
The nature of experiment [12]: growth effects on S. cerevisiae YJM789 – YJM789 clinical isolate, OD600, 24 h, basal, primary screen (AID 1089).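 Further: growth of clinical yeast isolate S. cerevisiae YJM 789 seeded 1000 cells per well; test concentration not given here.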 The settings on record: higher = more signal, called active from +8 up or from −8 down.
A short description of experiment [13]: S. pombe growth modifiers, basal conditions – strain 972, OD600, 24 h, no modulator, primary screen (AID 1090).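 Further: basal condition with compound alone and no growth modifier present; test concentration not given here.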 The settings on record: S. pombe 972 growth, higher = more signal, called active from +8 up or from −8 down.
Experiment [14] is described as follows: budding yeast growth modifiers under rapamycin – strain BY4716, OD600, 96 h, primary screen (AID 1091). Further: test concentration not given here. The note with it: S. cerevisiae BY4716 + rapamycin, higher = more signal, called active from +8 up or from −8 down.
Experiment [15] concerns the target Torsin-1A-interacting protein 2 (Homo sapiens) (UniProt Q8NFQ8). The experiment is described as follows: small molecules binding lysate-expressed LULL1 – cell lysate, human LULL1 lysate, 635/667 nm fluorescence, primary screen (AID 1092).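 Further: probe is lysate of COS7 cells overexpressing human LULL1; score merges per-feature 667 nm fluorescence with signal-to-noise.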 The settings on record: small-molecule microarray, hLULL1 lysate binding, 635 nm fluorescence; higher = more signal.
Experiment [16] can be described thus: optical density change of DRC41 E. coli – strain DRC41, OD650, 24 h, E. coli filamentation project, primary screen (AID 1093).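 Further: MC1000 strain lacking acrAB efflux and sulA so SOS filamentation is blocked; test concentration not given here.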 The settings on record: E. coli DRC41 growth, higher = more signal, called active from +8 up or from −8 down.
Experiment [17] in a line: probe aLefty2 binding to arrayed compounds – biochemical, biotinylated probe, 635/667 nm fluorescence, primary screen (AID 1094).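 Further: score merges spot fluorescence near 667 nm with spot signal-to-noise ratio.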 The settings on record: small-molecule microarray, higher = more signal.
Experiment [18] concerns Noggin (protein binding on small-molecule microarray). Nature of the experiment: small molecules binding Noggin protein – biochemical, 635/667 nm fluorescence, primary screen (AID 1095).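 Further: score merges 667 nm feature fluorescence with signal to noise over triplicate slides.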 The settings on record: 635 nm fluorescence, higher = more signal.
In experiment [19] the target is Neurogenic locus notch homolog protein 3 (Homo sapiens) (UniProt Q9UM47). The experiment is described as follows: small molecules binding NOTCH3 protein – biochemical, 635/667 nm fluorescence, primary screen (AID 1096). The settings on record: small-molecule microarray, 635 nm fluorescence, higher = more signal.
Experiment [20] in a line: probe aEGFR binding to arrayed compounds – biochemical, biotinylated probe, 635/667 nm fluorescence, primary screen (AID 1097).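 Further: probe is a biotinylated anti-EGFR antibody binding compounds printed on slides; score combines fluorescence near 667 nm and signal to noise of each spot.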 The settings on record: small-molecule microarray, higher = more signal.

Sequence of Pro-neuregulin-1, membrane-bound isoform (Homo sapiens) (Q02297 whole entry, looked up, the tested form may be a part, canonical isoform): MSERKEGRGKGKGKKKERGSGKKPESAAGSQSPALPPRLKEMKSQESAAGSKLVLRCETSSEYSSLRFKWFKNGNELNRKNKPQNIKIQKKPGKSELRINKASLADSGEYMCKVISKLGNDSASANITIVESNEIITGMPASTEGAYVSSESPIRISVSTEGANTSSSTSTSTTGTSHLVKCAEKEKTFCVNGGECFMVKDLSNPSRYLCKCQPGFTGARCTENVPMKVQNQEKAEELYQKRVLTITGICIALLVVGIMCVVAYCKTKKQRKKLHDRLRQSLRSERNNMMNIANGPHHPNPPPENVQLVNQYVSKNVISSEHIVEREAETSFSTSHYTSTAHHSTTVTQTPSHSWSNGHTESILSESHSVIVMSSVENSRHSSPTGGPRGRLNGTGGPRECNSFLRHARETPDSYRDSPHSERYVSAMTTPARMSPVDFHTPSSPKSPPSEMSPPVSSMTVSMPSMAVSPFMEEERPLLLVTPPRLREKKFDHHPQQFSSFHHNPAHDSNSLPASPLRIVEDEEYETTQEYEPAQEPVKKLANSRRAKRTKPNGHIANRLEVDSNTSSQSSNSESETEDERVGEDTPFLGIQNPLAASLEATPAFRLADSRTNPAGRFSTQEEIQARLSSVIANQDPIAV
Sequence of Torsin-1A-interacting protein 2 (Homo sapiens) (Q8NFQ8 whole entry, looked up): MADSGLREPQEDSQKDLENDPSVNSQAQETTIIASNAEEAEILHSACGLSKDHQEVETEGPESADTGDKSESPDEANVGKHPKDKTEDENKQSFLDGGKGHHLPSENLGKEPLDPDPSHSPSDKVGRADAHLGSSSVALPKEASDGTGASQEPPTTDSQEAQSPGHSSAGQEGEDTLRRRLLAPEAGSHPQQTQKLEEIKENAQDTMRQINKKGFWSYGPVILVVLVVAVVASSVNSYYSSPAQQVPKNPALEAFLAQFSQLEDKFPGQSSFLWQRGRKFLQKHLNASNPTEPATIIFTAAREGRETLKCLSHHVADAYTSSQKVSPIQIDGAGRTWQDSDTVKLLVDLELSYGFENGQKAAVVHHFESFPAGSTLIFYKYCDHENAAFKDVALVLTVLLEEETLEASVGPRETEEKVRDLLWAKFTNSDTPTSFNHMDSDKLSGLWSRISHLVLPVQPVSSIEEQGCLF

Turning to `COCCOC(=O)N1C(=O)[C@@]2(c3cc(C#CC4(O)CCCCCC4)ccc31)[C@H](C(=O)N1CCc3cc(OC)c(OC)cc3C1)[C@H]1C(=O)O[C@H](c3ccccc3)[C@H](c3ccccc3)N1[C@@H]2c1ccc(O)cc1`, the composite z-score in experiment [1] is -0.277; in experiment [2], 2.26; in experiment [3], -0.01; in experiment [4], 0.68; in experiment [5], 1.51; in experiment [6], 0.156. Moreover, the composite z-score in experiment [7] was 1.16; in experiment [9], 0.101; in [10] it was -0.0618; in experiment [11], 1.54; in experiment [15], 2.96; in experiment [17], -0.0699. Besides, the values for the composite z-score in [18], in [19] and in [20] were 1.44, 1.05 and 1.04, respectively. Further, the z-score in experiment [8] was -0.877 (inactive); in [12], 0.449 (inactive); in [13], -0.929 (inactive); in experiment [14], 1.7 (inactive); in [16] it was 1.55 (inactive).
On to `CCCCC(=C=CC[C@@H](O)c1cccc(OCCO)c1)CCO`, for which the composite z-score is -0.219 in experiment [1]; -0.555 in experiment [2]; -0.057 in experiment [3]; 0.601 in experiment [4]; -0.277 in [5]; -0.0951 in [6]. Besides, the composite z-score was 0.345 in experiment [7]; 0.0204 in experiment [9]; -0.128 in [10]; 0.468 in experiment [11]; 0.111 in [15]; -0.179 in experiment [17]. Moreover, the composite z-score is -0.0301 in [18], 0.098 in [19] and -0.152 in experiment [20]. Besides, the z-score is -0.225 (inactive) in experiment [8]; 0.633 (inactive) in experiment [12]; 0.111 (inactive) in [13]; -0.238 (inactive) in experiment [14]; 0.863 (inactive) in experiment [16].
`C[N+](C)(C)CCCC[C@@H]1NC(=O)[C@H]2C[C@@H](C(=O)NCCCCCNC(=O)CS)[C@@H](c3ccc(O)cc3)N2C1=O`: the composite z-score in experiment [1] was -0.257; in experiment [2], -0.0727; in [3], -0.118; in [4], 0.198; in experiment [5], 0.363; in experiment [6], 1.55. For the same compound, the composite z-score was 0.745 in [7]; 0.104 in [9]; 0.0623 in experiment [10]; 0.808 in experiment [11]; 1.91 in experiment [15]; -0.134 in experiment [17]. Moreover, the composite z-score in experiment [18] was 0.212; in experiment [19], 0.58; in [20], -0.0583. In addition, the z-score in experiment [8] is -1.04 (inactive); in experiment [12], -4.72 (inactive); in experiment [13] it was -0.839 (inactive); in [14], -0.554 (inactive); in [16], 1.42 (inactive).
Regarding `COC(=O)[C@@]1(CCC(=O)OC(C)(C)C)N=C(c2ccc(OCCCO)cc2)O[C@H]1c1ccccc1CN=[N+]=[N-]`, the composite z-score in [1] was 0.0643; in experiment [2] it was -0.13; in [3], -0.12; in [4] it was -0.191; in [5] it was -0.066; in experiment [6] it was 0.118. Moreover, the composite z-score in experiment [7] is 0.148; in [9] it was -0.04; in [10], 0.21; in [11], 0.373; in [15], 1.85; in experiment [17], -0.0963. Moreover, the composite z-score in [18] was 0.201; in experiment [19], 0.235; in experiment [20], -0.0418. In addition, the z-score in experiment [8] is -2.14 (inactive); in experiment [12] it was 0.0206 (inactive); in experiment [13] it was 0.646 (inactive); in [14], 9.66 (active); in [16], 1.08 (inactive).
`C[N+](C)(C)CCCCCCNC(=O)[C@H]1C[C@H]2C(=O)NCC(=O)N2[C@H]1c1cccc(OCCO)c1`: the composite z-score in experiment [1] was -0.513; in [2], 0.44; in experiment [3] it was -0.0316; in experiment [4], 0.817; in experiment [5], -0.0407; in experiment [6], 0.205. Moreover, the composite z-score was 1.27 in experiment [7]; -0.393 in experiment [9]; -0.737 in [10]; 1.22 in [11]; 3.07 in experiment [15]; -0.133 in experiment [17]. Also, the values for the composite z-score in experiment [18], in [19] and in [20] were 1.48, 1.12 and 0.208, respectively. Also, the z-score in experiment [8] was 2.33 (inactive); in experiment [12], -0.874 (inactive); in [13] it was 0.198 (inactive); in experiment [14], 0.0891 (inactive); in experiment [16], -0.329 (inactive).
